Assay results as given in the supplement of paper PMC9337992.
± gives the standard deviation of the averaged measurements.

What was measured:
Test in all cases: cell proliferation (confluence) relative to DMSO control; higher = less growth inhibition
Details in all cases: 5 uM; 6 d
[1] = test system: BT549
Summary of the method: (§1)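 After adhering in 384-well plates at 500 cells per well, triple-negative breast cancer cell lines were treated for 6 d with each epigenetic chemical probe at a final 5 μM in DMSO. Four replicate wells per compound and DMSO-only wells were placed on each plate. Confluence, imaged in phase-contrast on an IncuCyte ZOOM, was scaled to the DMSO-only wells.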

[2] = test system: CAL120
Summary of the method: as §1

[3] = test system: HCC1143
Summary of the method: as §1

[4] = test system: HCC1395
Summary of the method: as §1

[5] = test system: HCC153
Summary of the method: as §1

[6] = test system: HCC1806
Summary of the method: as §1

[7] = test system: HCC38
Summary of the method: as §1

[8] = test system: HCC70
Summary of the method: as §1

[9] = test system: Hs578-T
Summary of the method: as §1

[10] = test system: MB157
Summary of the method: as §1

[11] = test system: SUM149-PT
Summary of the method: as §1

[12] = test system: SUM159-PT
Summary of the method: as §1

With `CC(C)Oc1ccc(-c2c[nH]cc2CN(C)CCN)cc1` the cell proliferation [1] was 90.4 ± 3.7%, the cell proliferation [2] was 99.34 ± 0.54% and the cell proliferation [3] was 97.6 ± 0.99%. It also gave a cell proliferation [4] of 99.982 ± 0.016%, a cell proliferation [5] of 59.3 ± 2.6% and a cell proliferation [6] of 80.7 ± 11%. It also gave a cell proliferation [7] of 99.56 ± 0.26%, a cell proliferation [8] of 94.5 ± 2.1% and a cell proliferation [9] of 95.4 ± 1.7%. The cell proliferation [10] was 93.7 ± 4.8%, the cell proliferation [11] was 67.6 ± 13% and the cell proliferation [12] was 99.843 ± 0.074%.

`COc1ccccc1C(=O)Nc1cc2c(cc1N1CCCC1)n(C)c(=O)n2C` was tested, and the cell proliferation [1] was 97.6 ± 1.7%, the cell proliferation [2] was 99.2 ± 0.47% and the cell proliferation [3] was 98.3 ± 1.9%. The cell proliferation [4] was 99.979 ± 0.014%, the cell proliferation [5] was 62.3 ± 11% and the cell proliferation [6] was 77.1 ± 7.8%. It also gave a cell proliferation [7] of 99.66 ± 0.35%, a cell proliferation [8] of 96.7 ± 3.5% and a cell proliferation [9] of 98.42 ± 0.77%. It also gave a cell proliferation [10] of 89.6 ± 12%, a cell proliferation [11] of 63 ± 8.4% and a cell proliferation [12] of 99.986 ± 0.0076%.

`COc1ccccc1S(=O)(=O)Nc1ccc2c(c1)CN(C)C(=O)N2` gave a cell proliferation [1] of 95.7 ± 1.4%, a cell proliferation [2] of 50.1 ± 11% and a cell proliferation [3] of 97.21 ± 0.84%. For the same compound, the cell proliferation [4] was 98.12 ± 0.25%, the cell proliferation [5] was 59.7 ± 1.8% and the cell proliferation [6] was 38.5 ± 27%. The cell proliferation [7] was 35.2 ± 7.6%, the cell proliferation [8] was 81.7 ± 7.9% and the cell proliferation [9] was 47.7 ± 1.6%. For the same compound, the cell proliferation [10] was 50.9 ± 5.5%, the cell proliferation [11] was 20.8 ± 3.4% and the cell proliferation [12] was 97.92 ± 0.3%.

`CCN(C(=O)CO)[C@H]1CN(/C(=N\C#N)Nc2cccc(OC(F)F)c2)N=C1c1ccc(Cl)c(Cl)c1` showed a cell proliferation [1] of 99.63 ± 0.31%, a cell proliferation [2] of 90.8 ± 2.4% and a cell proliferation [3] of 99.11 ± 0.44%. For the same compound, the cell proliferation [4] was 99.957 ± 0.033%, the cell proliferation [5] was 82.4 ± 4.8% and the cell proliferation [6] was 99.79 ± 0.11%. The cell proliferation [7] was 99.79 ± 0.12%, the cell proliferation [8] was 90.8 ± 8.2% and the cell proliferation [9] was 98.67 ± 0.29%. It also gave a cell proliferation [10] of 78.6 ± 8.9%, a cell proliferation [11] of 75.9 ± 10% and a cell proliferation [12] of 99.999 ± 0.002%.

`O=C(c1ccc(C(=O)N2CCC(N3CCCC3)CC2)c(Nc2ccccc2)c1)N1CCC(N2CCCC2)CC1` gave a cell proliferation [1] of 99.63 ± 0.2%, a cell proliferation [2] of 95.4 ± 2.1% and a cell proliferation [3] of 99.64 ± 0.16%. For the same compound, the cell proliferation [4] was 99.874 ± 0.068%, the cell proliferation [5] was 89.5 ± 3.3% and the cell proliferation [6] was 99.832 ± 0.085%. For the same compound, the cell proliferation [7] was 99.81 ± 0.17%, the cell proliferation [8] was 99.24 ± 0.6% and the cell proliferation [9] was 98.8 ± 0.39%. It also gave a cell proliferation [10] of 99.13 ± 0.32%, a cell proliferation [11] of 89.4 ± 9.2% and a cell proliferation [12] of 99.998 ± 0.0015%.

`Clc1cc2c(NC3CCCC3)nnc(-c3ccncc3)c2cc1Cl` showed a cell proliferation [1] of 99.863 ± 0.055%, a cell proliferation [2] of 83.4 ± 7.1% and a cell proliferation [3] of 99.1 ± 1.1%. It also gave a cell proliferation [4] of 99.965 ± 0.029%, a cell proliferation [5] of 87.7 ± 5.4% and a cell proliferation [6] of 98.95 ± 0.87%. The cell proliferation [7] was 99.63 ± 0.21%, the cell proliferation [8] was 99.12 ± 0.58% and the cell proliferation [9] was 97.48 ± 0.54%. The cell proliferation [10] was 98.8 ± 1.5%, the cell proliferation [11] was 64.6 ± 19% and the cell proliferation [12] was 99.992 ± 0.0029%.

`CCOC(=O)CCNc1cc(N2CCc3ccccc3CC2)nc(-c2ccccn2)n1` showed a cell proliferation [1] of 28.2 ± 3.8%, a cell proliferation [2] of 22.3 ± 2.1% and a cell proliferation [3] of 60.8 ± 4.6%. For the same compound, the cell proliferation [4] was 40.6 ± 9.5%, the cell proliferation [5] was 21.3 ± 3.7% and the cell proliferation [6] was 27.9 ± 4.9%. It also gave a cell proliferation [7] of 23.1 ± 5%, a cell proliferation [8] of 66 ± 12% and a cell proliferation [9] of 68.5 ± 11%. For the same compound, the cell proliferation [10] was 33.6 ± 8.3%, the cell proliferation [11] was 10.2 ± 3.8% and the cell proliferation [12] was 94.72 ± 0.36%.

With `COc1cc2c(NC3CCN(C(C)C)CC3)nc(C3CCCCC3)nc2cc1OCCCN1CCCC1` the cell proliferation [1] was 99.51 ± 0.12%, the cell proliferation [2] was 81.6 ± 8.8% and the cell proliferation [3] was 98.93 ± 0.9%. It also gave a cell proliferation [4] of 99.3 ± 0.76%, a cell proliferation [5] of 89 ± 4.7% and a cell proliferation [6] of 99.53 ± 0.2%. It also gave a cell proliferation [7] of 99.86 ± 0.072%, a cell proliferation [8] of 98.64 ± 0.65% and a cell proliferation [9] of 98.1 ± 1.1%. It also gave a cell proliferation [10] of 67.8 ± 16%, a cell proliferation [11] of 91.8 ± 8.8% and a cell proliferation [12] of 99.996 ± 0.0018%.

In the case of `CNCCN1CCC(OCc2ccccc2)CC1`, the cell proliferation [1] is reported as 98.25 ± 0.81%, the cell proliferation [2] is reported as 97.25 ± 0.95% and the cell proliferation [3] is reported as 96.6 ± 1.6%. For the same compound, the cell proliferation [4] was 99.984 ± 0.0095%, the cell proliferation [5] was 60.3 ± 10% and the cell proliferation [6] was 73.6 ± 7.1%. For the same compound, the cell proliferation [7] was 99.63 ± 0.28%, the cell proliferation [8] was 88.5 ± 12% and the cell proliferation [9] was 97.85 ± 0.92%. The cell proliferation [10] was 93.3 ± 5.4%, the cell proliferation [11] was 72.8 ± 18% and the cell proliferation [12] was 99.906 ± 0.052%.

With `Cc1nnc2c3ccccc3c(N[C@@H](C)[C@H](c3ccccc3)N(C)C)nn12` [L-moses] the cell proliferation [1] was 98.1 ± 1.5%, the cell proliferation [2] was 99.22 ± 0.67% and the cell proliferation [3] was 97.14 ± 0.68%. It also gave a cell proliferation [4] of 99.898 ± 0.059%, a cell proliferation [5] of 60.8 ± 6% and a cell proliferation [6] of 81.2 ± 6.2%. The cell proliferation [7] was 99.61 ± 0.29%, the cell proliferation [8] was 96.2 ± 2.5% and the cell proliferation [9] was 87 ± 19%. The cell proliferation [10] was 98.5 ± 1.9%, the cell proliferation [11] was 75.8 ± 11% and the cell proliferation [12] was 99.952 ± 0.041%.

Compound `COc1c(C)cc(NC(=O)c2nn(Cc3ccc(F)cc3)c3c2CN(C(=O)c2ccc[nH]2)C[C@]3(C)C(N)=O)cc1C` has a cell proliferation [1] of 95.2 ± 2.6%, a cell proliferation [2] of 98.5 ± 1.5% and a cell proliferation [3] of 97.72 ± 0.68%. It also gave a cell proliferation [4] of 99.916 ± 0.05%, a cell proliferation [5] of 56.1 ± 5.2% and a cell proliferation [6] of 76.3 ± 3.2%. The cell proliferation [7] was 99.26 ± 0.96%, the cell proliferation [8] was 99.43 ± 0.33% and the cell proliferation [9] was 98.56 ± 0.55%. For the same compound, the cell proliferation [10] was 93.7 ± 9.7%, the cell proliferation [11] was 75.6 ± 20% and the cell proliferation [12] was 99.971 ± 0.051%.

`CCn1cc(-c2cccc(C(F)(F)F)c2)c2sc(C(=N)NC3CCS(=O)(=O)CC3)cc2c1=O` gave a cell proliferation [1] of 99.17 ± 0.79%, a cell proliferation [2] of 98.86 ± 0.38% and a cell proliferation [3] of 98.69 ± 0.74%. For the same compound, the cell proliferation [4] was 99.948 ± 0.021%, the cell proliferation [5] was 44.8 ± 4% and the cell proliferation [6] was 78.6 ± 12%. For the same compound, the cell proliferation [7] was 98.94 ± 0.64%, the cell proliferation [8] was 96.7 ± 3.6% and the cell proliferation [9] was 99.5 ± 0.38%. The cell proliferation [10] was 71.8 ± 6.5%, the cell proliferation [11] was 23.9 ± 2.3% and the cell proliferation [12] was 99.974 ± 0.019%.

Compound `O=C([C@@H](Cc1cccc(C(F)(F)F)c1)NS(=O)(=O)c1cc(F)c2c(c1)CCNC2)N1CCCC1` has a cell proliferation [1] of 98.6 ± 1.6%, a cell proliferation [2] of 97.2 ± 1.3% and a cell proliferation [3] of 97.9 ± 1.8%. It also gave a cell proliferation [4] of 99.978 ± 0.021%, a cell proliferation [5] of 79.2 ± 12% and a cell proliferation [6] of 86.9 ± 14%. It also gave a cell proliferation [7] of 99.44 ± 0.59%, a cell proliferation [8] of 96.1 ± 2.5% and a cell proliferation [9] of 94.3 ± 4.3%. The cell proliferation [10] was 82.3 ± 15%, the cell proliferation [11] was 87.4 ± 7.1% and the cell proliferation [12] was 99.992 ± 0.0088%.

`CC(C)Oc1ccc(-c2c[nH]cc2CN(C)CCO)cc1` showed a cell proliferation [1] of 97.58 ± 0.92%, a cell proliferation [2] of 97.5 ± 1.6% and a cell proliferation [3] of 96.98 ± 0.82%. It also gave a cell proliferation [4] of 99.978 ± 0.011%, a cell proliferation [5] of 61.5 ± 8.3% and a cell proliferation [6] of 81.7 ± 3.2%. It also gave a cell proliferation [7] of 99.55 ± 0.37%, a cell proliferation [8] of 97.3 ± 1.8% and a cell proliferation [9] of 97.16 ± 0.64%. The cell proliferation [10] was 94.2 ± 3.9%, the cell proliferation [11] was 74 ± 11% and the cell proliferation [12] was 99.986 ± 0.014%.

In the case of `Cc1cc(=O)n(C)c2cc(N3C(=O)CC[C@H](NS(=O)(=O)CC(C)C)[C@H]3c3ccc(Cl)cc3)ccc12`, the cell proliferation [1] is reported as 98.62 ± 0.82%, the cell proliferation [2] is reported as 98.85 ± 0.5% and the cell proliferation [3] is reported as 99.53 ± 0.27%. The cell proliferation [4] was 99.99 ± 0.01%, the cell proliferation [5] was 55.4 ± 11% and the cell proliferation [6] was 81.7 ± 5.8%. The cell proliferation [7] was 99.02 ± 0.89%, the cell proliferation [8] was 85.8 ± 9.3% and the cell proliferation [9] was 98.75 ± 0.26%. The cell proliferation [10] was 71 ± 19%, the cell proliferation [11] was 82.6 ± 16% and the cell proliferation [12] was 99.951 ± 0.055%.

`COc1cc2c(cc1OCCCN1CCCC1)N=C(N)C21CCC1` was tested, and the cell proliferation [1] was 99.32 ± 0.28%, the cell proliferation [2] was 83.1 ± 6.3% and the cell proliferation [3] was 95.6 ± 3.2%. For the same compound, the cell proliferation [4] was 99.981 ± 0.027%, the cell proliferation [5] was 80.7 ± 2.8% and the cell proliferation [6] was 99.41 ± 0.36%. It also gave a cell proliferation [7] of 98.89 ± 0.42%, a cell proliferation [8] of 96.5 ± 3.6% and a cell proliferation [9] of 92.3 ± 4.1%. For the same compound, the cell proliferation [10] was 72.5 ± 12%, the cell proliferation [11] was 78.6 ± 16% and the cell proliferation [12] was 99.951 ± 0.031%.
